# Laboratory results reported in PubChem BioAssay.
# Where “and” joins values, the source holds several entries; their conditions need not be identical. Identical values can stand only once. Records with an inconclusive call do not appear. Calls of active or inactive are those of the source. Unless noted, the rule behind the calls is not given here.
# How the values were obtained:
# [1] = compounds altering circadian rhythm period length – cell-based, LOPAC library, luminescence reporter (AID 2774); conditions: circadian reporter cells, at 7 µM, actives lie on both sides;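 note: values are relative to mean of DMSO wells on each plate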
# [2] = test system: Hepatitis C virus NS3 helicase; experiment: blockers of NS3h binding to ssDNA – biochemical, fluorescence polarization, LOPAC1280 library, primary screen (AID 687035; in the data active = inhibition above about 37%); conditions: Purified HCV NS3 helicase, Cy5-dT15 ssDNA binding fluorescence polarization; stronger effect = higher value; concentration not given here
# [3] = compounds altering Cy5-DNA-NS3h complex signal – biochemical, LOPAC1280, artefact control for HCV NS3 helicase inhibitor project (AID 687037); conditions: Cy5-DNA-NS3h complex fluorescence interference counterscreen
# [4] = test system: Aerobactin synthetase IucA (Klebsiella pneumoniae, hypervirulent); experiment: biochemical IucA inhibition screen of LOPAC library by absorbance (AID 1346212); conditions: IucA enzyme assay, absorbance (OD) readout; stronger effect = lower value;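 tested at 8 µM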;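 note: 100% = no compound wells and 0% = no enzyme wells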
# [5] = viability loss with induced miR-34 in A549 – imaging, A549 dox-inducible miR-34, nuclei and caspase counts, primary screen (AID 1347080;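 active = compounds whose cell count with miR-34 switched on is under 0.7 times the count with it off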); conditions: A549 miR-34 inducible, Hoechst nuclei count, 48 h
# [6] = blockers of cellular phospholipid synthesis – cell-based, LOPAC library, screen 4, primary screen (AID 1347384); conditions: animal cells, phospholipid biosynthesis inhibition screen; at 10 µM
# [7] = galactose survival enhancers in mitochondrial complex I cybrids – cell-based, galactose medium, ATP luminescence, primary screen (AID 1645843;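 active = z-score of at least 1.8 in each of two replicates, scored against plate mean and spread of sample wells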;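 note: positive z means more ATP and so rescue of galactose-driven cybrid death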); conditions: complex I mutant cybrid cells, 72 h, stronger effect = higher value
# [8] = viability loss in pontine glioma line – cell-based, SU-DIPG-XVII, MIPE5.0, CellTiter-Glo, qHTS, dose response (AID 1347060; cut-off not given, nearly all actives have AC50 up to about 26 µM;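 note: cells exposed to compound for 48 hours before viability readout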); conditions: CellTiter-Glo ATP luminescence
# [9] = viability loss in pontine glioma line – cell-based, SU-DIPG-XIII, MIPE4.0, CellTiter-Glo, qHTS, dose response (AID 1347061; cut-off not given, nearly all actives have AC50 up to about 37 µM;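 note: cells exposed to compound for 48 hours before readout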); conditions: CellTiter-Glo ATP luminescence
# [10] = viability loss in pontine glioma line – cell-based, JHH-DIPG-1, MIPE4.0, CellTiter-Glo, qHTS, dose response (AID 1347062; cut-off not given, nearly all actives have AC50 up to about 27 µM;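 note: cells exposed to compound for two days before readout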); conditions: JHH-DIPG-1 viability, CellTiter-Glo ATP luminescence
# [11] = viability loss in pontine glioma line – cell-based, SU-DIPG-IV, MIPE4.0, CellTiter-Glo, qHTS, dose response (AID 1347063; cut-off not given, nearly all actives have AC50 up to about 30 µM;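 note: compound exposure lasted 48 hours before the viability readout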); conditions: CellTiter-Glo ATP luminescence
# [12] = viability loss in pontine glioma line – cell-based, SU-DIPG-XIII, MIPE5.0, CellTiter-Glo, qHTS, dose response (AID 1347064; cut-off not given, nearly all actives have AC50 up to about 23 µM;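 note: cells exposed to compound for 48 hours before the viability read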); conditions: CellTiter-Glo ATP luminescence
# [13] = viability loss in pontine glioma line – cell-based, SU-DIPG-XXV, MIPE5.0, CellTiter-Glo, qHTS, dose response (AID 1347065; cut-off not given, nearly all actives have AC50 up to about 26 µM;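 note: cells exposed to compound for 48 hours before ATP readout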); conditions: CellTiter-Glo ATP luminescence
# [14] = growth inhibition of DIPG cells – cell-based, MIPE4.0 library, CellTiter-Glo luminescence, qHTS (AID 1347066; cut-off not given, nearly all actives have AC50 up to about 30 µM;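 note: cells exposed to compound for 48 hours before readout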); conditions: SU-DIPG-VI viability, CellTiter-Glo ATP luminescence
# [15] = growth inhibition of DIPG cells – cell-based, MIPE5.0 library, qHTS (AID 1347068; cut-off not given, nearly all actives have IC50 up to about 30 µM;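 note: cells exposed to compound for 48 hours before viability readout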); conditions: SU-DIPG-XXV viability
# [16] = chitosan synthesis blockers in C. neoformans – flow cytometry, Cibacron Brilliant Red staining (AID 1347148); conditions: Cryptococcus neoformans chitosan, stronger effect = lower value; at 10 µM unless noted;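 note: compound exposure lasted three days at 37 degrees C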
# [17] = compounds altering viability of human ES cells (AID 493140); conditions: human embryonic stem cell survival screen; stronger effect = higher value;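 note: cells exposed to compounds for four days before counting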
# [18] = measured here: relative caspase fold change +Dox/-Dox
# [19] = measured here: total cells with miR-34 induction, stronger effect = lower value
# [20] = measured here: total cells without miR-34 induction
smiles,measurement,setting,value
c1ccc2c(N3CCNCC3)cccc2c1,period change,[1],0.19 h (inactive)
same,inhibition,[2],-1% (inactive)
same,fluorescence ratio (interference),[3],1 (inactive)
same,remaining activity,[4],77.2% (inactive)
same,fold change,[5]; stronger effect = lower value,0.966 (inactive)
same,fold change,[5]; [18],1.06
same,cell count,[5]; [19],8750
same,cell count,[5]; [20],9060
same,outcome,[6],inactive
same,z-score,[7],-0.255 (inactive)
O=[N+]([O-])c1ccc2nc(N3CCNCC3)ccc2c1,period change,[1],-0.09 h (inactive)
same,inhibition,[2],-1% (inactive)
same,fluorescence ratio (interference),[3],1 (inactive)
same,remaining activity,[4],117% (inactive)
same,fold change,[5]; stronger effect = lower value,1.07 (inactive)
same,fold change,[5]; [18],1.56
same,cell count,[5]; [19],8660
same,cell count,[5]; [20],8090
same,outcome,[6],inactive
same,z-score,[7],-1.12 (inactive)
CN1CCc2cccc(Cl)c2CC1,period change,[1],0.06 h (inactive)
same,inhibition,[2],-4% (inactive)
same,fluorescence ratio (interference),[3],1 (inactive)
same,remaining activity,[4],114% (inactive)
same,fold change,[5]; stronger effect = lower value,1.03 (inactive)
same,fold change,[5]; [18],1.41
same,cell count,[5]; [19],9920
same,cell count,[5]; [20],9620
same,outcome,[6],inactive
same,z-score,[7],0.41 (inactive)
C/C=C(/C)C(=O)O[C@H]1C(C)=C2[C@H]([C@@H]1OC(=O)CCCCCCC)[C@@](C)(OC(C)=O)C[C@H](OC(=O)CCC)[C@@]1(O)[C@H]2OC(=O)[C@@]1(C)O,period change,[1],9.62 h (inactive)
same,inhibition,[2],-3% (inactive)
same,fluorescence ratio (interference),[3],1 (inactive)
same,remaining activity,[4],86.6% (inactive)
same,AC50,[8],0.0525 µM (active)
same,AC50,[9],0.59 µM (active)
same,AC50,[10],0.0469 µM (active)
same,AC50,[11],0.00743 µM (active)
same,AC50,[12],0.295 µM (active)
same,AC50,[13],0.0235 µM (active)
same,AC50,[14],0.105 µM (active)
same,IC50,[15],1.32 µM (active)
same,fold change,[5]; stronger effect = lower value,1.93 (inactive) and 1.56 (inactive)
same,fold change,[5]; [18],0.132 and 0.916
same,cell count,[5]; [19],662 and 522
same,cell count,[5]; [20],343 and 336
same,fold fluorescence,[16],5.31 [at 76.8 µM] (inactive)
same,outcome,[6],inactive
same,z-score,[7],-1.38 (inactive)
NC(=O)CI,period change,[1],-0.03 h (inactive)
same,inhibition,[2],-1% (inactive)
same,fluorescence ratio (interference),[3],1.1 (inactive)
same,remaining activity,[4],124% (inactive)
same,fold change,[5]; stronger effect = lower value,1.11 (inactive)
same,fold change,[5]; [18],1.73
same,cell count,[5]; [19],3640
same,cell count,[5]; [20],3270
same,outcome,[6],inactive
same,z-score,[7],-1 (inactive)
CO[C@H]1CC=C2CCN3CCC4=C(CC(=O)OC4)[C@]23C1,period change,[1],0.065 h (inactive)
same,inhibition,[2],-3% (inactive)
same,fluorescence ratio (interference),[3],1 (inactive)
same,remaining activity,[4],103% (inactive)
same,fold change,"[5]; stronger effect = lower value, cell number ratio, induced over uninduced",0.939 (inactive)
same,fold change,[5]; [18],1.26
same,cell count,[5]; [19],9420
same,cell count,[5]; [20],10000
same,outcome,[6],inactive
same,z-score,[7],0.375 (inactive)
N#C/C(=C\c1ccc(O)c(O)c1)C(N)=S,survival,[17],132 (inactive)
same,remaining activity,[4],89.1% (inactive)
same,fold change,[5]; stronger effect = lower value,0.909 (inactive)
same,fold change,[5]; [18],1.22
same,cell count,[5]; [19],4790
same,cell count,[5]; [20],5270
same,fold fluorescence,[16],5.68 [at 227 µM] (inactive)
CCCN(CCC)[C@H]1CCc2c(F)ccc(O)c2C1,period change,[1],-0.075 h (inactive)
same,inhibition,[2],-4% (inactive)
same,fluorescence ratio (interference),[3],1 (inactive)
same,remaining activity,[4],115% (inactive)
same,fold change,[5]; stronger effect = lower value,1.05 (inactive)
same,fold change,[5]; [18],1.11
same,cell count,[5]; [19],10100
same,cell count,[5]; [20],9610
same,outcome,[6],inactive
same,z-score,[7],-0.33 (inactive)
CC(=O)[C@H]1CCC2C3CC[C@H]4C[C@H](O)CC[C@]4(C)C3CC[C@@]21C (stereo partly specified),period change,[1],-0.055 h (inactive)
same,inhibition,[2],0% (inactive)
same,fluorescence ratio (interference),[3],1 (inactive)
same,remaining activity,[4],95.7% (inactive)
same,fold change,[5]; stronger effect = lower value,1.03 (inactive)
same,fold change,[5]; [18],0.981
same,cell count,[5]; [19],10100
same,cell count,[5]; [20],9760
same,outcome,[6],inactive
same,z-score,[7],-0.6 (inactive)
Clc1cnc(Oc2ccc(Oc3ncc(Cl)cc3Cl)cc2)c(Cl)c1,period change,[1],0 h (inactive)
same,inhibition,[2],-3% (inactive)
same,fluorescence ratio (interference),[3],1 (inactive)
same,remaining activity,[4],94.8% (inactive)
same,fold change,[5]; stronger effect = lower value,0.984 (inactive)
same,fold change,[5]; [18],1.88
same,cell count,[5]; [19],9890
same,cell count,[5]; [20],10000
same,outcome,[6],inactive
same,z-score,[7],1.21 (inactive)
Ic1ccccc1CNC1C2CCN(CC2)C1C(c1ccccc1)c1ccccc1 (stereo unspecified),period change,[1],0.145 h (inactive)
same,inhibition,[2],-8% (inactive)
same,fluorescence ratio (interference),[3],0.9 (inactive)
same,remaining activity,[4],98.2% (inactive)
same,fold change,[5]; stronger effect = lower value,0.485 (active)
same,fold change,[5]; [18],0.281
same,cell count,[5]; [19],329
same,cell count,[5]; [20],679
same,outcome,[6],inactive
same,z-score,[7],-1.29 (inactive)
COc1ccc2c(c1O)-c1cccc3c1[C@@H](C2)N(C)CC3,period change,[1],-0.1 h (inactive)
same,inhibition,[2],-4% (inactive)
same,fluorescence ratio (interference),[3],1 (inactive)
same,remaining activity,[4],102% (inactive)
same,fold change,[5]; stronger effect = lower value,0.958 (inactive)
same,fold change,[5]; [18],1.07
same,cell count,[5]; [19],7690
same,cell count,[5]; [20],8030
same,outcome,[6],inactive
same,z-score,[7],-0.76 (inactive)
NNC(=O)c1ccc(O)cc1,period change,[1],0.115 h (inactive)
same,inhibition,[2],1% (inactive)
same,fluorescence ratio (interference),[3],1.1 (inactive)
same,remaining activity,[4],109% (inactive)
same,fold change,[5]; stronger effect = lower value,0.976 (inactive)
same,fold change,[5]; [18],1.57
same,cell count,[5]; [19],9790
same,cell count,[5]; [20],10000
same,outcome,[6],inactive
same,z-score,[7],0.275 (inactive)
NC1CCc2cc(O)c(O)cc2C1 (stereo unspecified),period change,[1],0.115 h (inactive)
same,inhibition,[2],-1% (inactive)
same,fluorescence ratio (interference),[3],1 (inactive)
same,remaining activity,[4],106% (inactive)
same,fold change,[5]; stronger effect = lower value,0.979 (inactive) and 0.806 (inactive)
same,fold change,[5]; [18],1.51 and 1.21
same,cell count,[5]; [19],9700 and 3720
same,cell count,[5]; [20],9900 and 4610
same,outcome,[6],inactive
same,z-score,[7],-0.895 (inactive)
NNC(N)=O,period change,[1],-0.03 h (inactive)
same,inhibition,[2],-3% (inactive)
same,fluorescence ratio (interference),[3],1 (inactive)
same,remaining activity,[4],102% (inactive)
same,fold change,[5]; stronger effect = lower value,0.944 (inactive)
same,fold change,[5]; [18],0.77
same,cell count,[5]; [19],10400
same,cell count,[5]; [20],11000
same,outcome,[6],inactive
same,z-score,[7],0.4 (inactive)
CCCN1CCc2cc(O)cc3c2[C@H]1Cc1ccc(O)c(O)c1-3,period change,[1],0.415 h (inactive)
same,inhibition,[2],1% (inactive)
same,fluorescence ratio (interference),[3],1 (inactive)
same,remaining activity,[4],99.8% (inactive)
same,fold change,[5]; stronger effect = lower value,0.922 (inactive)
same,fold change,[5]; [18],1.32
same,cell count,[5]; [19],9400
same,cell count,[5]; [20],10200
same,outcome,[6],inactive
same,z-score,[7],-0.965 (inactive)
